In paper PMC5700166:

Target: GST-Hu-p50 (Homo sapiens, UniProt P19838 7-356)
Experiment: protein-binding microarray (PBM); PBM: ~300 nM protein, 6 mM HEPES pH 7.8, 80 mM KCl, 0.5 mM EDTA, 0.5 mM EGTA, 6% glycerol, 35 ng/ul poly-dIdC, 1% milk, 1 h, room temperature; Ap Aiptasia and Nv Nematostella (sea anemones) / Co Capsaspora / Aq Amphimedon (sponge) / Dm Drosophila / Hu human; RHD is the Rel homology domain; high values mean tight binding
Conditions: dsDNA, one strand shown

Chain of GST-Hu-p50 (P19838 7-356): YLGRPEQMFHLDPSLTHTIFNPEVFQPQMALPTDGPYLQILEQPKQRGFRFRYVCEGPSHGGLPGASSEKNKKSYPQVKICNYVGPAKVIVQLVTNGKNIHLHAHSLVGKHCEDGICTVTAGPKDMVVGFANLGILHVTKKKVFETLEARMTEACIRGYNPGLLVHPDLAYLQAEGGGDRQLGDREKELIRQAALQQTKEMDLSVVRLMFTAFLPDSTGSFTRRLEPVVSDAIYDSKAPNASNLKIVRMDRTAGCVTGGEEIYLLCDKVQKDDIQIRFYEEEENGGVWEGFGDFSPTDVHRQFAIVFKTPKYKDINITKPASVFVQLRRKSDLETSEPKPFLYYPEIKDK

| Sequence | binding signal [z-score] |
| --- | --- |
| CCGATTAACATCAAGGTATTTCCTGATGTTAATCGGGTCTTGATTCGCTTGACGCTGCTG | 1.29 |
| CCGATTAACATCACAAATTTCCCTGATGTTAATCGGGTCTTGATTCGCTTGACGCTGCTG | 5.09 |
| CCGATTAACATCAGGATTTTCCCTGATGTTAATCGGGTCTTGATTCGCTTGACGCTGCTG | 5 |
| CCGATTAACATCAGGGGTATACCTGATGTTAATCGGGTCTTGATTCGCTTGACGCTGCTG | 1.99 |
| CCGATTAACATCACGGCAACCCCTGATGTTAATCGGGTCTTGATTCGCTTGACGCTGCTG | 1.19 |
| CCGATTAACATCACGGCAATCCCTGATGTTAATCGGGTCTTGATTCGCTTGACGCTGCTG | 1.12 |
| CCGATTAACATCAGGACTATCCCTGATGTTAATCGGGTCTTGATTCGCTTGACGCTGCTG | 1.81 |
| CCGATTAACATCATGTCTATCGGTGATGTTAATCGGGTCTTGATTCGCTTGACGCTGCTG | 1.14 |
| CCGATTAACATCAGGAAGGCCCCTGATGTTAATCGGGTCTTGATTCGCTTGACGCTGCTG | 2.59 |
| CCGATTAACATCAAATAATTCCCTGATGTTAATCGGGTCTTGATTCGCTTGACGCTGCTG | 5.03 |
| CCGATTAACATCAAGGAAATTCCTGATGTTAATCGGGTCTTGATTCGCTTGACGCTGCTG | 1.33 |
| CCGATTAACATCAATAAAGTCCCTGATGTTAATCGGGTCTTGATTCGCTTGACGCTGCTG | 5.23 |
| CCGATTAACATCAGGCGTTTCCCTGATGTTAATCGGGTCTTGATTCGCTTGACGCTGCTG | 1.83 |
| CCGATTAACATCAACCAATTCCCTGATGTTAATCGGGTCTTGATTCGCTTGACGCTGCTG | 2.54 |
| CCGATTAACATCACCCCAACCCCTGATGTTAATCGGGTCTTGATTCGCTTGACGCTGCTG | 1.66 |
| CCGATTAACATCACCCAAAGTTTTGATGTTAATCGGGTCTTGATTCGCTTGACGCTGCTG | 1.11 |
| CCGATTAACATCATGAAGACCCCTGATGTTAATCGGGTCTTGATTCGCTTGACGCTGCTG | 1.77 |
| CCGATTAACATCATTAATGACGGTGATGTTAATCGGGTCTTGATTCGCTTGACGCTGCTG | 1.09 |
| CCGATTAACATCAAAAAATTACCTGATGTTAATCGGGTCTTGATTCGCTTGACGCTGCTG | 4.27 |

| Sequence | binding signal [z-score] |
| --- | --- |
| CCGATTAACATCAAAAGTTTCCCTGATGTTAATCGGGTCTTGATTCGCTTGACGCTGCTG | 5.09 |
| CCGATTAACATCAACGGTGGAAATGATGTTAATCGGGTCTTGATTCGCTTGACGCTGCTG | 1.15 |
| CCGATTAACATCAGGCGGTAAGGTGATGTTAATCGGGTCTTGATTCGCTTGACGCTGCTG | 1.29 |
| CCGATTAACATCACCTATTCCCCTGATGTTAATCGGGTCTTGATTCGCTTGACGCTGCTG | 5.12 |
| CCGATTAACATCACTTTTTTCCCTGATGTTAATCGGGTCTTGATTCGCTTGACGCTGCTG | 3.53 |
| CCGATTAACATCAGGAAACACCCTGATGTTAATCGGGTCTTGATTCGCTTGACGCTGCTG | 3.48 |
| CCGATTAACATCACCCCATCTCGTGATGTTAATCGGGTCTTGATTCGCTTGACGCTGCTG | 1.44 |
| CCGATTAACATCACCCGAGTGCGTGATGTTAATCGGGTCTTGATTCGCTTGACGCTGCTG | 1.1 |
| CCGATTAACATCAGGGGAGATTATGATGTTAATCGGGTCTTGATTCGCTTGACGCTGCTG | 4.94 |
| CCGATTAACATCATTAGGGAAAATGATGTTAATCGGGTCTTGATTCGCTTGACGCTGCTG | 4.64 |
| CCGATTAACATCACGGAAATTTATGATGTTAATCGGGTCTTGATTCGCTTGACGCTGCTG | 1.44 |
| CCGATTAACATCAGGGAAAATCATGATGTTAATCGGGTCTTGATTCGCTTGACGCTGCTG | 3.98 |
| CCGATTAACATCACGAAATTCCCTGATGTTAATCGGGTCTTGATTCGCTTGACGCTGCTG | 5.1 |
| CCGATTAACATCAAATTCTCCCCTGATGTTAATCGGGTCTTGATTCGCTTGACGCTGCTG | 5.07 |
| CCGATTAACATCAGGGGAAGCACTGATGTTAATCGGGTCTTGATTCGCTTGACGCTGCTG | 5.16 |
| CCGATTAACATCAGGAAGTTACCTGATGTTAATCGGGTCTTGATTCGCTTGACGCTGCTG | 1.42 |
| CCGATTAACATCAGGAATCACCCTGATGTTAATCGGGTCTTGATTCGCTTGACGCTGCTG | 3.31 |
| CCGATTAACATCAGTAGTGGGGCTGATGTTAATCGGGTCTTGATTCGCTTGACGCTGCTG | 1.09 |
